Source: PubChem BioAssay (SRMLSC)
Rows were chosen to be rich in hits. Some 6.3% of all compounds tested hit in one or more screens of this group.
Autofluor 339 – intrinsic fluorescence of library compounds, ex339/em460 – biochemical, MLSMR library, data from DPM-DC assay, artefact control, profiling panel | compound autofluorescence, ex339/em460 nm, NADH buffer; stronger effect = higher value; 1 = no-compound wells, NADH background | fluorescence fold increase at 10 µM | 65,000 tested, 5.5% active;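 active = at 10 µM, mean starting fluorescence two-fold or more over control wells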;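 note: signal is the first read of a kinetic run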
MK inhibit – S. pneumoniae mevalonate kinase inhibition. purified MK, PK/LDH-coupled NADH absorbance 340 nm. inhibition, % at 10 µM. 65,000 tested, 0.48% active. AID 555;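 active = ranked among the strongest by inhibition in the single 10 µM screen, a fixed top-ranked set picked for dose follow-up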
A340 absorber – compounds absorbing at 340 nm | compound absorbance at 340 nm, fold over control | fold change at 10 µM | 65,000 tested, under 10 active | AID 708;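 active = at 10 µM dose, initial 340 nm absorbance at least 2 fold that of control wells; inactive = change under 2 fold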;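 note: initial absorbance extrapolated from kinetic A340 decline of NADH oxidation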
NADH coupling – blocks coupling enzymes of NAD/NADH assays. AID 774. IC50, µM (top dose mostly 10 µM), for inactives: top-dose inhibition. coupled PK/LDH NADH assays, four targets. 65,000 tested, 0.02% active;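 active = single-dose screening hits from any of four coupled enzyme assays that gave an IC50 when retested across doses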;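 note: the DPM-DC format reads NADH fluorescence rather than 340 nm absorbance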
Spn DPM-DC inh – blocks S. pneumoniae diphosphomevalonate decarboxylase; purified DPM-DC, PK/LDH coupled NADH fluorescence; calls only at 10 µM; 65,000 tested, 0.49% active; AID 556;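 active = the 320 compounds with the highest percent inhibition in the single-dose primary screen, excluding strongly autofluorescent ones, cut at about 32% in these data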;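 note: kinetic rate of NADH fluorescence loss reporting ADP formed by the decarboxylase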
PMK inhibit – inhibitors of Streptococcus pneumoniae phosphomevalonate kinase | purified PMK, PK/LDH-coupled NADH absorbance 340 nm | inhibition, % at 10 µM | 65,000 tested, 0.49% active | AID 539;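 active = top-ranked compounds by inhibition in the single 10 µM screen, taking a fixed number of the strongest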;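 note: 0% = full reaction with DMSO carrier and 100% = background rate without enzyme reaction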
An asterisk follows results filed as active; i = inactive; nt = no result given; + = active, no number.

SMILES | Autofluor 339 | MK inhibit | A340 absorber | NADH coupling | Spn DPM-DC inh | PMK inhibit
N#Cc1nc(-c2ccco2)oc1NCCCn1ccnc1 | 3.96* | 16.0 | 1.05 | 16.0% | nt | 16.0
COc1ccc(-c2ccc(CCC(=O)O)n2C(C)C)cc1 | 2.03* | 4.0 | 1.07 | 7.0% | i | 2.0
CCOC(=O)N1CCC(NC2CCCCCCC2)CC1 | 1.1 | 0.0 | 1.04 | 0.0% | i | 0.0
Cn1c(=O)c2nc(NCc3ccccc3)cnc2n(C)c1=O | 3.91* | 5.0 | 0.99 | 13.0% | i | 14.0
CCn1c(=O)c2cc(C(=O)N3CCCC3)sc2c2ccccc21 | 2.13* | 3.0 | 1.17 | 2.0% | nt | 1.0
COc1ccccc1NC(=O)c1cc2ccc(O)cc2o/c1=N\O | 1.54 | 0.0 | 1.06 | 3.0% | i | 10.0
COc1ccc(-c2nc(C#N)c(NCc3ccccc3Cl)o2)cc1OC | 3.95* | 9.0 | 1.02 | 13.0% | nt | 17.0
CC(C)OC(=O)CC(=O)CSc1nc2c(cc1C#N)CCCC2 | 3.74* | 6.0 | 1.02 | 7.0% | nt | 8.0
CCOC(=O)CS(=O)(=O)c1nc(-c2ccccc2)cc(C(F)(F)F)n1 | 1.04 | 10.0 | 0.98 | 4.0% | i | 6.0
Cc1cc(C)cc(Nc2ncc3c(n2)CCCC3=O)c1 | 1.1 | 8.0 | 1.05 | 4.0% | i | 4.0
CCOC(=O)C1CCN(C(=O)CN(c2ccc(OC)c(OC)c2)S(=O)(=O)c2ccccc2)CC1 | 1.12 | 71.0* | 1.04 | 27.0% | i | 2.0
CCOCCCNCC(=O)Nc1ccccc1N1CCOCC1 | 1.05 | 33.0 | 1.05 | 19.0% | i | 16.0
O=c1oc2ccccc2cc1-c1nnc(-c2cccc(Br)c2)o1 | 3.86* | 4.0 | 1.11 | 2.0% | nt | 0.0
O=c1oc2c(CN3CCOCC3)c(O)ccc2c2c1CCC2 | 3.58* | 8.0 | 1.14 | 7.0% | nt | 6.0
O=C(NCc1ccc2c(c1)OCO2)c1cc(S(=O)(=O)N2CCCCC2)ccc1F | 1.04 | 0.0 | 1.02 | 4.0% | i | 12.0
Cc1ccc2c(CC(=O)OC(C)C(=O)NCc3ccc4c(c3)OCO4)coc2c1 (stereo not given) | 1.02 | 2.0 | 0.99 | 5.0% | i | 12.0
COc1ccc(CNC(=O)c2cnc3scc(C)n3c2=O)cc1 | 2.13* | 5.0 | 1.18 | 9.0% | nt | 13.0
O=S(=O)(Nc1ccc(-c2nc3cccnc3s2)cc1)c1cccs1 | 2.08* | 5.0 | 1.29 | 10.0% | nt | 14.0
CCOC(=O)Nc1nnc(-c2ccc(OC)c(OC)c2)s1 | 3.71* | 9.0 | 1.08 | 11.0% | nt | 12.0
CCN(Cc1cc2ccccc2[nH]c1=O)C(=O)C1CCCCC1 | 1.23 | 8.0 | 1.03 | 4.0% | i | 3.0
O=C(c1ccco1)N1CCN(C2CCCC2)CC1 | 1.14 | 50.0* | 1.08 | 19.0% | i | 6.0
CCn1c(=O)c(C2=NS(=O)(=O)c3ccccc3N2)c(O)c2ccccc21 | 2.48* | 0.0 | 1.1 | 11.0% | i | 12.0
Cn1c(=O)c2c(ncn2CC(=O)N2CCN(c3ccc(F)cc3)CC2)n(C)c1=O | 1.1 | 8.0 | 1.02 | 4.0% | i | 0.0
CCOC(=O)C1CCN(Cc2ccc(O)c(OC)c2)CC1 | 1.03 | 34.0 | 1.05 | 11.0% | i | 0.0
COc1ccc(C(=O)CCC(=O)N2CCN(c3ccc(N4CCOCC4)nn3)CC2)cc1 | 2.15* | 4.0 | 1.04 | 2.0% | nt | 0.0
SMILES | Autofluor 339 | MK inhibit | A340 absorber | NADH coupling | Spn DPM-DC inh | PMK inhibit
COc1ccc(-n2cnnc2SCc2csc(-c3ccccc3)n2)cc1 | 1.13 | 3.0 | 1.02 | 1.0% | i | 0.0
COc1ccccc1/C=C/CN1CCOCC1 | 1.13 | 44.0* | 1.03 | 15.0% | i | 0.0
COc1cccc(CNC(=O)C(CCSC)NS(=O)(=O)c2ccc3c(c2)oc(=O)n3C)c1 (stereo not given) | 1.12 | 8.0 | 0.99 | 7.0% | i | 13.0
Cc1c(-c2ccc(F)cc2)nc(N)c(C#N)c1-c1ccco1 | 2.43* | 10.0 | 1.08 | 5.0% | i | 6.0
Cc1ccc2cc(-c3noc(C(C)(C)C)n3)c(=O)[nH]c2c1 | 3.88* | 7.0 | 1.11 | 14.0% | i | 9.0
COc1cc(C)c(S(=O)(=O)NCc2cccs2)cc1C | 1.05 | 10.0 | 1.06 | 4.0% | i | 3.0
COc1ccc(Nc2nc3c(c(=O)n(C)c(=O)n3C)n2CCO)cc1 | 1.09 | 9.0 | 1.01 | 8.0% | i | 16.0
O=c1c2c3c(sc2nc2sc(CN4CCOCC4)cn12)CCCC3 | 1.36 | 3.0 | 1.06 | 6.0% | i | 6.0
COc1ccc(-n2nnc3c(SCC(=O)N4CCCc5ccccc54)ncnc32)cc1 | 1.13 | 0.0 | 1.01 | 3.0% | i | 9.0
